# The supplement of paper PMC6411743
# ± gives the standard deviation of the averaged measurements. Targets with the largest changes are over-represented here; the source holds about 6,500 in all.
# Key:
# Assay in all cases: NP40-soluble protein abundance relative to vehicle (solubility fold change) (ratio); higher = more soluble protein in presence of ATP
# I3L0H8|Q9NUU7|Q9NUU7-2 = target: T1, I3L0H8|Q9NUU7|Q9NUU7-2 (UniProt Q9NUU7)
# T1 sequence (whole entry): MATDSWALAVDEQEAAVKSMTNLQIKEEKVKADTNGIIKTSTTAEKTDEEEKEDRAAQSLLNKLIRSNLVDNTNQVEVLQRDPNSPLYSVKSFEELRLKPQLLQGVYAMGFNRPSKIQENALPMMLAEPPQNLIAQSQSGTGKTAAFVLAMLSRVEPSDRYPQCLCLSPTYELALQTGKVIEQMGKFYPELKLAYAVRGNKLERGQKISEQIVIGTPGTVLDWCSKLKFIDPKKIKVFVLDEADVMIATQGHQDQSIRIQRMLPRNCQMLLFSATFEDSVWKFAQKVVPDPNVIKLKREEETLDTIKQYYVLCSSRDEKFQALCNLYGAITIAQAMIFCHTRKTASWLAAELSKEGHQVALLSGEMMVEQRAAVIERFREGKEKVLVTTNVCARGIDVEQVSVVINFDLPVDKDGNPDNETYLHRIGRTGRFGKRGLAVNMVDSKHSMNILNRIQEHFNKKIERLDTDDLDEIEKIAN
# Summary of the method: (§1)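 Eight concentrations, 0.1 to 10 mM, were tested on Jurkat crude lysate for 10 min at room temperature and then 3 min at 37 °C, in three independent experiments. The lysate was solubilised with 0.8% NP40 and benzonase, ultracentrifuged, and the supernatant TMT-labelled for LC-MS/MS. Each value is the fold change against the detergent-processed vehicle in its own replicate, from vsn-normalised intensities.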
# J3KPS0|Q9NXW2 = target: T2, J3KPS0|Q9NXW2 (UniProt Q9NXW2)
# T2 sequence (whole entry): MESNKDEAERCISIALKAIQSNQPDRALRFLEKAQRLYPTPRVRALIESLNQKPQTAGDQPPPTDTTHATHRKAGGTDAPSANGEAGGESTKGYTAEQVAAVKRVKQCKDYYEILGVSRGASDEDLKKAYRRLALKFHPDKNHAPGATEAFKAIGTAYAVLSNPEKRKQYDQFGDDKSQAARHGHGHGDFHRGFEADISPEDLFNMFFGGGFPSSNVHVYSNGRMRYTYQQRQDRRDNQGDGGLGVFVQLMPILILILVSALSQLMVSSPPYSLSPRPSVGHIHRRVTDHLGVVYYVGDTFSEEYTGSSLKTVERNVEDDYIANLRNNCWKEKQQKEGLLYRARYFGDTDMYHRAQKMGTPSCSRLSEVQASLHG
# Summary of the method: as §1
# SNAP23 = target: T3, SNAP23 (UniProt O00161)
# T3 sequence (whole entry): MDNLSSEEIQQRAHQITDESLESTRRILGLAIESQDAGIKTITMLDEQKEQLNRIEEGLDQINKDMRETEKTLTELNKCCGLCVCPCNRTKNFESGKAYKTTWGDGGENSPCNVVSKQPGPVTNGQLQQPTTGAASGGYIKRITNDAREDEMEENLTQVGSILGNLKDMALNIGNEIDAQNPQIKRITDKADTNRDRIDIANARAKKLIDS
# Summary of the method: as §1
# UniProt O14966|O14966-2 = target: T4, UniProt O14966|O14966-2
# T4 sequence (whole entry): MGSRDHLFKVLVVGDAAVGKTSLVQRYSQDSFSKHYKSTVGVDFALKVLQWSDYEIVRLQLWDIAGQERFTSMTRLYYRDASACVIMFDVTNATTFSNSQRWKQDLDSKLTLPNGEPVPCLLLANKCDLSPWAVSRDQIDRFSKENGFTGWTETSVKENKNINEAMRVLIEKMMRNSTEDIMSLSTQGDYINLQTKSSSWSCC
# Summary of the method: as §1
smiles,measurement,setting,value
Nc1ncnc2c1ncn2[C@@H]1O[C@H](COP(=O)(O)OP(=O)(O)OP(=O)(O)O)[C@@H](O)[C@H]1O [adenosine triphosphate],NP40-soluble protein abundance,I3L0H8|Q9NUU7|Q9NUU7-2; concentration: 1mM,1.03 ± 0.02
same,NP40-soluble protein abundance,I3L0H8|Q9NUU7|Q9NUU7-2; concentration: 2mM,1.03 ± 0.028
same,NP40-soluble protein abundance,I3L0H8|Q9NUU7|Q9NUU7-2; concentration: 4mM,1 ± 0.03
same,NP40-soluble protein abundance,I3L0H8|Q9NUU7|Q9NUU7-2; concentration: 6mM,1.02 ± 0.058
same,NP40-soluble protein abundance,I3L0H8|Q9NUU7|Q9NUU7-2; concentration: 8mM,1.02 ± 0.012
same,NP40-soluble protein abundance,I3L0H8|Q9NUU7|Q9NUU7-2; concentration: 10mM,1.02 ± 0.013
same,NP40-soluble protein abundance,J3KPS0|Q9NXW2; concentration: 1mM,0.902 ± 0.035
same,NP40-soluble protein abundance,J3KPS0|Q9NXW2; concentration: 2mM,0.898 ± 0.056
same,NP40-soluble protein abundance,J3KPS0|Q9NXW2; concentration: 4mM,0.867 ± 0.058
same,NP40-soluble protein abundance,J3KPS0|Q9NXW2; concentration: 6mM,0.846 ± 0.12
same,NP40-soluble protein abundance,J3KPS0|Q9NXW2; concentration: 8mM,0.845 ± 0.11
same,NP40-soluble protein abundance,J3KPS0|Q9NXW2; concentration: 10mM,0.833 ± 0.1
same,NP40-soluble protein abundance,SNAP23; concentration: 1mM,0.944 ± 0.077
same,NP40-soluble protein abundance,SNAP23; concentration: 2mM,0.947 ± 0.024
same,NP40-soluble protein abundance,SNAP23; concentration: 4mM,0.943 ± 0.021
same,NP40-soluble protein abundance,SNAP23; concentration: 6mM,1 ± 0.061
same,NP40-soluble protein abundance,SNAP23; concentration: 8mM,0.921 ± 0.02
same,NP40-soluble protein abundance,SNAP23; concentration: 10mM,0.883 ± 0.03
same,NP40-soluble protein abundance,UniProt O14966|O14966-2; concentration: 1mM,0.995 ± 0.072
same,NP40-soluble protein abundance,UniProt O14966|O14966-2; concentration: 2mM,1.01 ± 0.075
same,NP40-soluble protein abundance,UniProt O14966|O14966-2; concentration: 4mM,0.958 ± 0.099
same,NP40-soluble protein abundance,UniProt O14966|O14966-2; concentration: 6mM,1.03 ± 0.09
same,NP40-soluble protein abundance,UniProt O14966|O14966-2; concentration: 8mM,0.99 ± 0.1
same,NP40-soluble protein abundance,UniProt O14966|O14966-2; concentration: 10mM,1.01 ± 0.04
